LASV entry inh: inhibitors of Lassa virus binding or cell entry | Lassa virus pseudotype entry inhibition, cell reporter | Potency, µM (top dose mostly 37.9 µM), for the others: at the highest dose activity change, negative = inhibition, most hits filed as inhibitors | actives 1.2% (n = 300,000) | AID 540256; calls by dose curve; tested in HEK293 cells; further: potency means the concentration at half of the fitted maximal effect; on the % scale 0 is the no-effect control and ±100 the full control effect; nearly all actives have a fitted effect of over 50% in size
Marburg entry inh: inhibitors of Marburg virus binding or cell entry | actives 1.8% (n = 300,000) | Potency, µM (titrated, usually from 37.8 µM), inactives show top-dose activity change, negative = inhibition, hits mostly inhibitors | Marburg virus pseudotyped entry inhibition, cell reporter | AID 540276; calls by dose curve; tested in HEK293 cells; further: potency means the concentration at half of the fitted maximal effect; on the % scale 0 is the no-effect control and ±100 the full control effect
CHX counter: counter-screen for Shiga toxin inhibitors: cycloheximide protein synthesis inhibition; cell reporter, cycloheximide protein synthesis inhibition counterscreen; actives 12% (n = 300,000); max response, %; AID 2314; in the data active means max response mostly above about 13%, no sharp cut-off; inactive means mostly below about 14%; further: read at 38.3 µM for the half of the compounds with a filed dose; 0% is about no effect
Pf growth 48h: P. falciparum growth inhibition at 48 hours (one generation). Potency, µM (top dose mostly 28.7 µM), for the others: top-dose activity change, negative = inhibition, most hits filed as inhibitors. P. falciparum luciferase growth in erythrocytes, 48 h. actives 5.9% (n = 310,000); further: potency means the concentration at half of the fitted maximal effect; on the % scale 0 is the no-effect control and ±100 the full control effect
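Erythrocytes infected with P. falciparum carrying an integrated firefly luciferase reporter (2% hematocrit, 0.1% parasitemia final) were exposed to compounds in RPMI 1640 with 0.5% Albumax at 37 C, 5% CO2. Growth inhibition was scored as reduced luminescence.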
Shiga inhibitor: blocks Shiga toxin action in Vero cells; Vero cells, Shiga toxin protein synthesis inhibition reporter; actives 9.2% (n = 290,000); inhibition, % at 38.7 µM; in the data active means inhibition mostly above about 28%, no sharp cut-off; inactive means mostly below about 43%; further: 0% is about no effect
Pf growth 96h: P. falciparum growth inhibition at 96 hour, primary screen for plastid delayed-death inhibitors; P. falciparum luciferase reporter growth, 96 h; Potency, µM (series often up to 28.7 µM), for inactives: top-dose activity change, negative = inhibition, most hits filed as inhibitors; actives 6.9% (n = 320,000); further: potency means the concentration at half of the fitted maximal effect; on the % scale 0 is the no-effect control and ±100 the full control effect
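P. falciparum expressing integrated firefly luciferase grown in erythrocytes (2% hematocrit, 0.05% parasitemia final) with compounds for 96 hours at 37 C, 5% CO2. Growth inhibition read as loss of luminescence after adding luciferase detection reagent.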
An asterisk follows results filed as active; ? = inconclusive; . = not tested or not shown; [ ] = remark or other dose. Compounds with a hit are over-represented: about 19% of the library has one in this group of screens. Unless noted, the call rests on the fitted dose curve; in most records, active means well fitted inhibition curve with a large enough effect; inconclusive means small, poorly fitted or top-dose-only effect, or another doubt; inactive means no such curve, though single readings can be large or run the other way.

SMILES	LASV entry inh	Marburg entry inh	CHX counter	Pf growth 48h	Shiga inhibitor	Pf growth 96h
O=C(OCC(=O)N(C1CCCCC1)C1CCCCC1)c1ccccc1O	.	.	-4	?	-5	?
CCN1CCN(c2cc(-c3ccccc3)nc3cc(-c4cccc(F)c4)nn23)CC1	?	?	-2	?	13	12µM*
COCCNCC(=O)Nc1ccccc1Sc1ccccc1	-14%	-10%	3	19%	-6	0%
COc1ccc(CNC(=O)c2cc(-c3ccco3)on2)cc1	-5%	1%	9	?	11	0%
COCCn1c(C)cc(O)c(C(c2ccc(Cl)cc2)N2CCN(c3ccccc3)CC2)c1=O (configuration not stated)	23%[46.1 µM]	.	.	.	.	.
C#CCOCCOCCOCCNc1nc(N2CCN(C(=O)[C@H](CCC(=O)O)n3cc(C(N)CC(C)C)nn3)CC2)nc(N2CCN(C(=O)[C@H](CCC(=O)O)n3cc(C(N)[C@H](C)CC)nn3)CC2)n1 (some centres not stated)	.	.	4	?	8	-10%
O=C(NCCN1CCOCC1)c1ccc2c(c1)N(Cc1ccccc1F)C(=O)c1ccccc1S2(=O)=O	.	.	6	0%	-10	3%
O=C(CSc1nnc(Nc2ccccc2)s1)NC1CC1	.	.	.	16%	.	?
CSCC[C@H](NC(=O)c1ccc(Cl)c(S(=O)(=O)N2CCCC2)c1)c1nc2ccccc2[nH]1	?	-3%	-1	12µM*	16	10µM*
COC(=O)c1ccc(-n2c(C)ccc2-c2ccccc2)cc1	-12%	-15%	14*	?	2	?
CC(C)(C)c1ccc(SCCc2ccccn2)cc1	-4%	7%	40*	176%	89*	190%
Cc1ccccc1NC(=S)NC(=O)C1CCCCC1	.	.	19*	?	45	72%
C/C(=N\Nc1ccc(Cl)c(C(=O)O)c1)c1ccc(Br)s1	23%[46.1 µM]	?	59*	.	153*	34%
COc1ccc2c(c1)CC(C)C/C2=N\NC(=O)c1ccco1 (configuration not stated)	.	14%[46.1 µM]	14	?	32	13%
O=C1CCCCCN1C(=O)c1ccc(C(=O)N2CCCCCC2=O)cc1	13%	5%	-11	7%	-16	.
Cn1ncc2c(Nc3ccc(Cl)cc3)ncnc21	.	.	32*	47%	16	46%
O=C(CC12CC3CC(CC(C3)C1)C2)NCc1ccccc1	3%[46.1 µM]	10%[46.1 µM]	1	12%	-5	15%
CC(C)(CCl)C(=O)Nc1ccc(C(F)(F)F)cc1	2%	-6%[46.1 µM]	28*	-9%	26	-5%
CCC(CC)C(=O)NCCN1CCN(C(=O)C(CC)CC)CC1	?	-21%	-3	?	-20	71%
COc1ccc(C(=O)N[C@H](C(=O)Nc2ccc(S(=O)(=O)N3CCOCC3)cc2)C(C)C)cc1	.	.	-3	?	3	?
CC(C)OCCCNC(=O)c1ccc(Br)cc1	21%	?	44*	46%	83	200%
O=C(Nc1nc2c(s1)CCCC2)C1CCCN1C(=O)c1cccs1 (configuration not stated)	-21%	-1%	1	15%	17	-18%
CCCCn1c(=O)c2c(nc3n2CCCN3Cc2ccccc2)n(C)c1=O	12%[46.1 µM]	20%[46.1 µM]	-4	5.2µM*	-16	?
COc1ccc(C(=O)CCNc2cccc(Cl)c2)cc1	3%	?	9	117%	24	?
O=C(O)c1cnc(-c2ccccc2)nc1Sc1cccc(Cl)c1	12%	0%	5	1%	-3	27%
SMILES	LASV entry inh	Marburg entry inh	CHX counter	Pf growth 48h	Shiga inhibitor	Pf growth 96h
Cc1nnc(C)c2c(C)n(-c3ccc(Cl)c(N)c3)c(C)c12	-1%[46.1 µM]	?	-3	-28%	1	13µM*
CCCCSc1nnc2c(n1)OC(C(=O)c1ccccc1)Nc1ccccc1-2 (configuration not stated)	.	.	15*	.	25	4%
O=C(Nc1cccc(N2CCCC2)c1)c1cccs1	18%	8%	27*	?	72*	-5%
O=c1cc(-c2ccccc2)n2c(SCc3ccc(F)cc3)nnc2[nH]1	-9%[46.1 µM]	.	.	.	.	.
Cc1ccc(OCCC(=O)OCC(=O)NCCc2ccccc2)cc1	-21%	10%[46.1 µM]	-2	8%	-4	-9%
CCOc1ccccc1C(=O)NC(C)c1ccc(-n2ccnc2)cc1 (configuration not stated)	-2%	14%	1	?	-21	8.3µM*
c1ccc(-c2noc(CSc3nnnn3C3CCCCC3)n2)cc1	0%	-6%	28*	70%	46	3%
O=C(Nc1nc(-c2ccc(S(=O)(=O)N3CCCC3)cc2)cs1)c1ccco1	-20%	?	5.2*	?	22*	27%
O=C(NC1CCCC1)c1cc(-c2ccc(Cl)cc2)on1	-18%[46.1 µM]	?	27*	83%	59*	142%
O=C(COC(=O)/C=C/c1cccc(F)c1)Nc1ccc2[nH]c(=O)[nH]c2c1	-19%	6%	.	-2%	.	11%
Fc1ccc(-c2nc(-c3cccs3)c(-c3cccs3)[nH]2)cc1	-16%[46.1 µM]	3%[46.1 µM]	.	.	.	.
COc1cc(OC)cc(-c2c(C#Cc3ccsc3)c3cc(-c4ccc(C(N)=O)cc4)ccc3n2C)c1	.	.	.	1.3µM*	.	1µM*
Cc1cc(C(=S)N2CCOCC2)c(C)n1-c1ccc(Cl)cc1	?	-39%	10	?	19	8%
Cc1cccc(-n2ccc(=O)c(C(=O)Nc3ccc(S(=O)(=O)Nc4nccs4)cc3)n2)c1	.	.	1	?	1	?
C[C@H](NC(=O)c1nc[nH]c1C(=O)NCc1ccc(CNC(=O)OC(C)(C)C)cc1)c1ccccc1	.	.	.	10µM*	.	?
Cn1c(C2CC(=O)N(Cc3ccccc3)C2)nc2ccccc21 (configuration not stated)	.	.	-3	0%	8	1%
Cc1csc(=O)n1CC(=O)OCC(=O)NNC(=O)c1ccc([N+](=O)[O-])cc1	-8%	-1%	.	18%	.	0%
CCn1cnc2cc(NC(=O)c3ccco3)ccc21	-15%	-11%	30*	294%	20	267%
Cc1nn(-c2ccccc2)c(Cl)c1C(=O)NCC(=O)O	3%	0%	-1	7%	-23	?
O=C(Nc1ccc(NC(=O)C2CC2)cc1)c1cccs1	-14%[46.1 µM]	?	43*	128%	67*	10µM*
Clc1ccsc1-c1csc(-c2cccnc2)n1	-8%	?	33*	.	35	?

High-throughput results (PubChem BioAssay)
